Reference: PubChem BioAssay (Tox21)
Inconclusive results are not listed. Unmarked numbers belong to inactive results. Activity calls are given as the source filed them. Calls come from the whole dose curve; as a rule, active = well fitted cell-killing curve with a large enough effect in the repeat runs; inconclusive = weak or mixed curves, or effect the other way; inactive = flat fitted curve, though single readings scatter.

assay: qHTS RealTime-Glo MT Cell Viability Assay in HEK293 cells - 0 hour (AID 1224880); settings: RealTime-Glo luminescence; series mostly up to 76.8 µM; activity change, negative = cytotoxicity: at the top concentration; note: nearly all actives have a fitted effect of over 45% in size; for activity change, negative = cytotoxicity: top concentration of the series differs between compounds
Description: U.S. Tox21 Program National Center for Advancing Translational Sciences [NCATS] NIH Chemical Genomics Center [NCGC] U.S. Environmental Protection Agency [EPA] National Institutes of Environmental Health Sciences [NIEHS] National Toxicology Program [NTP] U.S. Food and Drug Administration [FDA] Tox21 Assay Overview: Measure of cell viability is critical in the cell-base assay. Analysis of cell viability is necessary for the characterization of cell responses to cytotoxic drugs and environmental stress. A RealTime-Glo MT Cell Viability Assay to monitor cell viability in real time of continues cell culture during 40 hours of compound treatment was used to screen Tox21 10K library compounds in Hek293 cells. The RealTime-Glo MT Cell Viability Assay is a nonlytic, homogeneous, bioluminescent method to measure cell viability in real time using a simple, plate-based method. The assay involves adding NanoLuc luciferase and a cell-permeant prosubstrate to cells in culture. Viable cells reduce the proprietary prosubstrate to generate a substrate for NanoLuc luciferase. This substrate diffuses from cells into the surrounding culture medium, where it is rapidly used by the NanoLuc Enzyme to produce a luminescent signal. The signal correlates with the number of viable cells, making the assay well suited for cytotoxicity studies.
Tox21 Assay Protocol Summary: The mixture of Hek293 cell suspension and reagents were dispensed at 600cells/6 ul/well in 1536-well tissue culture treated black solid bottom plates using a Multidrop dispenser. After the assay plates were incubated at a 37 C/5% CO2 incubator for 5 hours, 23 nL of compounds dissolved in DMSO, positive and negative controls was transferred to the assay plate by a pintool work station. The plates were incubated at 37 C for 40 hours. The luminescence intensity were measured at 0h, 8h, 16h, 24h, 32h and 40h time points using ViewLux plate reader during compound treatment.
% is set by controls: 0 for no effect and ±100 for the full control effect; potency is the fitted concentration of half-maximal effect.

SMILES	Potency	activity change, negative = cytotoxicity
O=C1CN=C(c2ccccc2)c2cc(Cl)ccc2N1CC1CC1	16.3 µM (active)	
O=C(C(Cl)(Cl)Cl)C(Cl)(Cl)Cl		4%
N#C/C(N)=C(/N)C#N		-0.678%
S=C=NCc1ccccc1		-3.79%
Clc1cc(C(Cl)(Cl)Cl)cnc1Cl		2.18%
C=CCOC(C)=O		-18.4%
CC(C)N(CCC(C(N)=O)(c1ccccc1)c1ccccn1)C(C)C (stereo not given)		-2.91% [at 35.3 µM]
O=Cc1ccc2c(c1)OCO2		8.88%
CN1[C@@H]2CC[C@H]1CC(OC(=O)c1cc(Cl)cc(Cl)c1)C2 (stereo not given in full)		19.1% [at 35.3 µM]
CCOP(=S)(OCC)Oc1cc(Cl)c(Br)cc1Cl		-7.63%
CCCCOC(=O)c1ccccc1C(=O)OCc1ccccc1	inactive	
ClP(Cl)(Cl)(Cl)Cl		-13%
CCc1ccc(C(=O)NN(C(=O)c2cc(C)cc(C)c2)C(C)(C)C)cc1		-8.34%
C(=NC1CCCCC1)=NC1CCCCC1	inactive	
CCCCCCCCCC(=O)O[C@H]1CC[C@H]2[C@@H]3CCC4=CC(=O)CC[C@@H]4[C@H]3CC[C@]12C		3.11% [at 35.3 µM]
COC(N)=O		4.79%
O=C(O)CC(Cl)C(=O)O (stereo not given)		-17.3%
CCCCCCCCCCOC(=O)c1ccccc1C(=O)OCCCCCCCCCC		-1.59%
CCCC(Cn1cncn1)c1ccc(Cl)cc1Cl (stereo not given)		16.3%
CCCN(CCCl)c1c([N+](=O)[O-])cc(C(F)(F)F)cc1[N+](=O)[O-]		3.92%

SMILES	Potency	activity change, negative = cytotoxicity
CCOS(C)(=O)=O		-6.83%
CN1C(=O)NC(=O)C(C)(C2=CCCCC2)C1=O (stereo not given)		-2.66% [at 35.3 µM]
CN1C(=O)C(O)N=C(c2ccccc2)c2cc(Cl)ccc21 (stereo not given)		-21%
O=C(O)C1(c2ccc3c(c2)OC[C@H](Cc2ccc(-c4ccccc4)cc2)[C@H]3O)CCCC1		-22.4%
CCOC(=O)[C@]1(c2ccccc2)Oc2ccccc2[C@@H]1N		4.96%
[O-][Cl+]O		3.14%
Cc1c(F)c(F)c(COC(=O)C2C(/C=C(\Cl)C(F)(F)F)C2(C)C)c(F)c1F (stereo not given)		-8.43%
C=CC(=O)OCC(C)O (stereo not given)		8.97%
CCCCC(O)(Cn1cncn1)c1ccc(Cl)cc1Cl (stereo not given)		-17.3%
C[C@H]1CNCCc2ccc(Cl)cc21		18.3% [at 35.3 µM]
N#CCC#N		-0.578%
CCCCN=C=O		0.78%
C=CC(C)=O		5.53%
O=[N+]([O-])c1ccc(F)c([N+](=O)[O-])c1		-25%
CCOP(=O)(OCC)Oc1ccc([N+](=O)[O-])cc1	inactive	
C=CC(=O)OC		-2.34%
c1ccc(CN2CCNCC2)cc1		-0.542% [at 200 µM]
ClCc1ccccc1		-15.6%
O=Cc1ccc(Cl)cc1Cl		7.32%
COc1ccc(-c2ccccc2)cc1NNC(=O)OC(C)C		-3.85%
